# Only a selection was taken, and the strongest signals are over-represented in it overall.
# B1: Gal 12 (Homo sapiens), Q96DT0 (protein)
# chain: MSQPSGGRAPGTRIYSWSCPTVMSPGEKLDPIPDSFILQPPVFHPVVPYVTTIFGGLHAGKMVMLQGVVPLDAHRFQVDFQCGCSLCPRPDIAFHFNPRFHTTKPHVICNTLHGGRWQREARWPHLALRRGSSFLILFLFGNEEVKVSVNGQHFLHFRYRLPLSHVDTLGIFGDILVEAVGFLNINPFVEGSREYPAGHPFLLMSPRLEVPCSHALPQGLSPGQVIIVRGLVLQEPKHFTVSLRDQAAHAPVTLRASFADRTLAWISRWGQKKLISAPFLFYPQRFFEVLLLFQEGGLKLALNGQGLGATSMNQQALEQLRELRISGSVQLYCVHS
# Legend:
# Assay in all cases: glycan array binding signal (z-score within array); higher = stronger binding
# Details in all cases: glycan notation: IUPAC condensed, linker removed
# [1] = target: Fuc(a1-2)Gal(b1-3)GlcNAc(b1-3)[Neu5Ac(a2-6)Gal(b1-4)GlcNAc(b1-6)]Gal(b1-4)Glc
# Method in brief: (§1)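 Glycan array binding is given as a within-array Z-score, which can be read as non-binding when negative. The arrays, 3228 of them, came from the Consortium for Functional Glycomics database and were retained only where the protein sequence was available. Z-scores were averaged across arrays of the same protein sequence at different concentrations or buffers and across linkers.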
# [2] = target: Fuc(a1-2)Gal(b1-3)[Fuc(a1-4)]GlcNAc(b1-2)Man(a1-3)[Fuc(a1-2)Gal(b1-3)[Fuc(a1-4)]GlcNAc(b1-2)Man(a1-6)]Man(b1-4)GlcNAc(b1-4)GlcNAc
# Method in brief: as §1
# [3] = target: Fuc(a1-2)Gal(b1-4)[Fuc(a1-3)]GlcNAc(b1-2)[Fuc(a1-2)Gal(b1-4)[Fuc(a1-3)]GlcNAc(b1-4)]Man(a1-3)[Fuc(a1-2)Gal(b1-4)[Fuc(a1-3)]GlcNAc(b1-2)Man(a1-6)]Man(b1-4)GlcNAc(b1-4)GlcNAc
# Method in brief: as §1
# [4] = target: Fuc(a1-2)Gal(b1-4)[Fuc(a1-3)]GlcNAc(b1-3)GalNAc
# Method in brief: as §1
# [5] = target: Fuc(a1-2)[Gal(a1-3)]Gal(b1-3)GlcNAc(b1-2)Man(a1-3)[Fuc(a1-2)[Gal(a1-3)]Gal(b1-3)GlcNAc(b1-2)Man(a1-6)]Man(b1-4)GlcNAc(b1-4)GlcNAc
# Method in brief: as §1
# [6] = target: Fuc(a1-2)[Gal(a1-3)]Gal(b1-4)GlcNAc(b1-3)GalNAc
# Method in brief: as §1
# [7] = target: Fuc(a1-2)[Gal(a1-3)]Gal(b1-4)[Fuc(a1-3)]GlcNAc(b1-3)GalNAc
# Method in brief: as §1
# [8] = target: Fuc(a1-2)[GalNAc(a1-3)]Gal(b1-4)GlcNAc(b1-3)GalNAc
# Method in brief: as §1
# [9] = target: Fuc(a1-2)[GalNAc(a1-3)]Gal(b1-4)[Fuc(a1-3)]GlcNAc(b1-3)GalNAc
# Method in brief: as §1
# [10] = target: Fuc(a1-3)[Gal(b1-4)]GlcNAc(b1-3)GalNAc
# Method in brief: as §1
# [11] = target: Fuc(a1-3)[Gal(b1-4)]GlcNAc(b1-4)Gal(b1-4)[Fuc(a1-3)]GlcNAc
# Method in brief: as §1
# [12] = target: Gal(a1-2)Gal
# Method in brief: as §1
# [13] = target: Gal(a1-6)Glc
# Method in brief: as §1
# [14] = target: Gal(b1-3)GlcNAc(a1-6)Gal(b1-4)GlcNAc
# Method in brief: as §1
# [15] = target: Gal(b1-3)GlcNAc(b1-2)Man(a1-3)[Gal(b1-3)GlcNAc(b1-2)Man(a1-6)]Man(b1-4)GlcNAc(b1-4)GlcNAc
# Method in brief: as §1
# [16] = target: Gal(b1-3)GlcNAc(b1-3)Gal(b1-4)Glc
# Method in brief: as §1
# [17] = target: Gal(b1-3)GlcNAc(b1-3)Gal(b1-4)GlcNAc(b1-2)Man(a1-3)[Gal(b1-3)GlcNAc(b1-3)Gal(b1-4)GlcNAc(b1-2)Man(a1-6)]Man(b1-4)GlcNAc(b1-4)GlcNAc
# Method in brief: as §1
# [18] = target: Gal(b1-3)GlcNAc(b1-6)GalNAc
# Method in brief: as §1
# [19] = target: Gal(b1-4)GlcNAc(b1-2)[Gal(b1-4)GlcNAc(b1-6)]Man(a1-6)[Gal(b1-4)GlcNAc(b1-2)Man(a1-3)]Man(b1-4)GlcNAc(b1-4)[Fuc(a1-6)]GlcNAc
# Method in brief: as §1
# [20] = target: Gal(b1-4)GlcNAc(b1-3)Gal(b1-4)GlcNAc(b1-3)Gal(b1-4)GlcNAc
# Method in brief: as §1
# [21] = target: Gal(b1-4)GlcNAc(b1-3)Gal(b1-4)GlcNAc(b1-3)Gal(b1-4)GlcNAc(b1-2)[Gal(b1-4)GlcNAc(b1-3)Gal(b1-4)GlcNAc(b1-3)Gal(b1-4)GlcNAc(b1-6)]Man(a1-6)[Gal(b1-4)GlcNAc(b1-3)Gal(b1-4)GlcNAc(b1-3)Gal(b1-4)GlcNAc(b1-2)Man(a1-3)]Man(b1-4)GlcNAc(b1-4)[Fuc(a1-6)]GlcNAc
# Method in brief: as §1
# [22] = target: Gal(b1-4)GlcNAc(b1-3)Gal(b1-4)GlcNAc(b1-3)Gal(b1-4)GlcNAc(b1-3)Gal(b1-4)GlcNAc(b1-2)Man(a1-3)[Gal(b1-4)GlcNAc(b1-3)Gal(b1-4)GlcNAc(b1-3)Gal(b1-4)GlcNAc(b1-3)Gal(b1-4)GlcNAc(b1-2)Man(a1-6)]Man(b1-4)GlcNAc(b1-4)GlcNAc
# Method in brief: as §1
# [23] = target: Gal(b1-4)GlcNAc(b1-3)Gal(b1-4)GlcNAc(b1-3)[Gal(b1-4)GlcNAc(b1-3)Gal(b1-4)GlcNAc(b1-6)]GalNAc
# Method in brief: as §1
# [24] = target: Gal(b1-4)GlcNAc(b1-3)[Gal(b1-4)GlcNAc(b1-6)]Gal(b1-4)GlcNAc
# Method in brief: as §1
binder,measurement,setting,value
B1,glycan array binding signal (z-score),[1],-0.876
same,glycan array binding signal (z-score),[2],6.26
same,glycan array binding signal (z-score),[3],3.71
same,glycan array binding signal (z-score),[4],5.15
same,glycan array binding signal (z-score),[5],-0.674
same,glycan array binding signal (z-score),[6],-0.63
same,glycan array binding signal (z-score),[7],4.56
same,glycan array binding signal (z-score),[8],0.193
same,glycan array binding signal (z-score),[9],2.65
same,glycan array binding signal (z-score),[10],2.44
same,glycan array binding signal (z-score),[11],-0.147
same,glycan array binding signal (z-score),[12],-0.863
same,glycan array binding signal (z-score),[13],-0.527
same,glycan array binding signal (z-score),[14],-0.349
same,glycan array binding signal (z-score),[15],0.94
same,glycan array binding signal (z-score),[16],-0.471
same,glycan array binding signal (z-score),[17],-0.574
same,glycan array binding signal (z-score),[18],-0.771
same,glycan array binding signal (z-score),[19],1.75
same,glycan array binding signal (z-score),[20],-0.453
same,glycan array binding signal (z-score),[21],3.44
same,glycan array binding signal (z-score),[22],2.32
same,glycan array binding signal (z-score),[23],-0.119
same,glycan array binding signal (z-score),[24],0.824
